Results from ChEMBL document CHEMBL1961873, “Compounds: GSK PKIS; Assays: Nanosyn kinase panel” (2012).

biological target: T1, Testis-specific serine/threonine-protein kinase 2 (Homo sapiens) (UniProt Q96PF2); conditions: at 0.1 µM
T1 sequence (whole entry): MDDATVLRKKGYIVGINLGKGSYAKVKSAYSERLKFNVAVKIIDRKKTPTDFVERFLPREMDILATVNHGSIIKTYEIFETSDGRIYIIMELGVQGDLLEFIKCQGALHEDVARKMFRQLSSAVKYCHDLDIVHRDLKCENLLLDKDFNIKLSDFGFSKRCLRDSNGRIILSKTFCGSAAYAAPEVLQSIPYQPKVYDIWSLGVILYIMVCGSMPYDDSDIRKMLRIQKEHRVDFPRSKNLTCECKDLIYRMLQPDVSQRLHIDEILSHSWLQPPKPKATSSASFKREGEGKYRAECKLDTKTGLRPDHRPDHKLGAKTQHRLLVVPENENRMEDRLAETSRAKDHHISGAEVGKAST
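Note: values are mean inhibition of TSSK2 activity from the GSK PKIS profiling panel.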

| Structure (SMILES) | inhibition |
| --- | --- |
| COc1cc(/C=N/Nc2ncnc3[nH]ncc23)ccc1O | 3.14% |
| COc1cc(Nc2nccc(Nc3ccc4c(C)n[nH]c4c3)n2)cc(OC)c1OC | -0.93% |
| COc1cc2c(cc1Nc1nc(Nc3ccsc3C(N)=O)c3cc[nH]c3n1)N(C(=O)CN(C)C)CCC2(C)C | 87.4% |
| CCn1c(-c2nonc2N)nc2c(C#CC(C)(C)O)nc(OC[C@H](N)c3ccccc3)cc21 | 0.93% |
| COC(=O)Nc1nc2ccc(S(=O)(=O)c3ccc(NC(=O)Nc4cc(C(F)(F)F)ccc4F)cc3)cc2[nH]1 | 0.12% |
| N#Cc1c(NC(=O)c2ccc(F)cc2)sc2c1CCCC2 | 0.22% |
| CCn1c(-c2nonc2N)nc2c(C#CC(C)(C)O)ncc(OC3CCNCC3)c21 | 0.88% |
| CCn1c(-c2nonc2N)nc2cnc(Oc3cccc(NC(=O)c4ccc(N(C)C)cc4)c3)cc21 | -0.81% |
| Fc1cccc(COc2ccc(Nc3ncnc4sc(-c5ccco5)cc34)cc2Cl)c1 | 0.52% |
| O=S(=O)(CCNCc1ccc(-c2ccc3ncnc(Nc4ccc(OCc5cccc(F)c5)c(Cl)c4)c3c2)o1)c1ccccc1 | 2.59% |
| COc1cccc(-n2ncc3c(N/N=C/c4ccc(F)cc4)ncnc32)c1 | 4.45% |
| NC(=O)c1sc(-n2cnc3ccc(C(F)(F)F)cc32)cc1OCc1ccccc1Br | 2.62% |
| NS(=O)(=O)c1ccc(N/N=C2\C(=O)Nc3ccc4ncccc4c32)cc1 | 0.69% |
| c1ccc(-c2nc3n(c2-c2ccc4c(c2)OCO4)CCC3)nc1 | 0.79% |
| CCNC(=O)O[C@H]1CN[C@H](C#Cc2cc3ncnc(Nc4ccc(OCc5cccc(F)c5)c(Cl)c4)c3s2)C1 | 3.47% |
